Assay results taken from PubChem BioAssay (Tox21).
Calls of active or inactive are those of the source. Where a call stands in place of a potency, no number is given. Unless noted, the call rests on the fitted dose curve; in most records, active means well fitted curve in the direction sought with a large enough effect in the repeat runs; inconclusive means weak or mixed curves; inactive means no such curve, though single readings can be large; an effect the other way counts as inactive or inconclusive.

Legend:
[1] = qHTS assay to identify small molecule antagonists of the glucocorticoid receptor (GR) signaling pathway - cell viability counter screen (AID 720693); settings: GR-bla HeLa viability, CellTiter-Glo luminescence, 18 h, with 5 nM dexamethasone present; series mostly up to 58.5 µM; further: nearly all actives have a fitted effect of over 55% in size
[2] = qHTS assay for identifying genotoxic compounds that show differential cytotoxicity against isogenic chicken DT40 cell lines with known DNA damage response pathways - wild type cell line (AID 743012); settings: DT40 wild type chicken cells viability, CellTiter-Glo, 40 h; series mostly up to 68.4 µM; further: nearly all actives have a fitted effect of over 60% in size; further: potency means the concentration at half of the fitted maximal effect
How it was run: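 Cells (DT40 wild type, 300/well) are treated with DMSO-dissolved compounds after a ~0.5 h pre-incubation and kept 40 h at 37 C/5% CO2. Viability is then measured by CellTiter-Glo luminescence following 30 min at room temperature.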

[3] = qHTS assay for identifying genotoxic compounds that show differential cytotoxicity against isogenic chicken DT40 cell lines with known DNA damage response pathways - Rev3 mutant cell line (AID 743014); settings: chicken DT40 Rev3-/- viability, CellTiter-Glo, 40 h; series mostly up to 68.4 µM; further: nearly all actives have a fitted effect of over 55% in size; further: potency means the concentration at half of the fitted maximal effect
[4] = qHTS assay for identifying genotoxic compounds that show differential cytotoxicity against isogenic chicken DT40 cell lines with known DNA damage response pathways - Rad54/Ku70 mutant cell line (AID 743015); settings: DT40 Rad54/Ku70 mutant viability, CellTiter-Glo, 40 h; series mostly up to 66.8 µM; further: nearly all actives have a fitted effect of over 60% in size; further: potency means the concentration at half of the fitted maximal effect
[5] = qHTS assay to identify small molecule antagonists of the androgen receptor (AR) signaling pathway - cell viability counter screen (AID 743033; further: nearly all actives have a fitted effect of over 45% in size); settings: AR-bla HEK293 viability, CellTiter-Glo luminescence, 16 h; series mostly up to 58.5 µM
[6] = qHTS assay to identify small molecule antagonists of the androgen receptor (AR) signaling pathway using the MDA cell line - cell viability counter screen (AID 743041; further: nearly all actives have a fitted effect of over 45% in size); settings: MDA-kb2 viability, CellTiter-Fluor, 16 h, cells co-treated with R1881 androgen agonist; series mostly up to 70.3 µM
How it was run: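 Cells were plated at 3,000 per well and left 5 h. Compounds in DMSO were then pinned in, followed by R1881. After 16 h at 37C, CellTiter-Fluor fluorescence gave viability.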

[7] = qHTS assay to identify small molecule antagonists of the thyroid receptor (TR) signaling pathway - cell viability counter screen (AID 743064); settings: GH3.TRE-Luc viability, CellTiter-Fluor, 24 h; series mostly up to 70.3 µM; further: nearly all actives have a fitted effect of over 50% in size; further: potency means the concentration at half of the fitted maximal effect
How it was run: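 GH3.TRE-Luc rat pituitary cells carrying a TRE-luciferase reporter were treated with compound plus 1 nM T3 (final) for 23.5 h at 37 °C. Viability was then read in the same wells by CellTiter-Fluor fluorescence after a further 30 min.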

[8] = qHTS assay to identify small molecule antagonists of the thyroid receptor (TR) signaling pathway (AID 743065); settings: GH3.TRE-Luc, T3-stimulated luciferase inhibition, 23.5 h; series mostly up to 70.3 µM; further: nearly all actives have a fitted effect of over 55% in size; further: potency means the concentration at half of the fitted maximal effect
How it was run: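 Antagonism measured as loss of luciferase signal in GH3 cells stably carrying a TRE-luciferase reporter, co-treated with compound and T3 (1 nM final) for 23.5 h at 37 C. Viability was read in the same well by CellTiter-Fluor.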

[9] = test system: thyroid hormone receptor (rat, GH3 cells); assay: qHTS assay to identify small molecule agonists of the thyroid receptor (TR) signaling pathway (AID 743066; calls by dose curve); settings: GH3.TRE-Luc cells, TR agonist luciferase, 24 h; series mostly up to 83.9 µM
[10] = target: Estrogen receptor (Homo sapiens) (UniProt P03372); assay: qHTS assay to identify small molecule antagonists of the estrogen receptor alpha (ER-alpha) signaling pathway (AID 743069; active means well fitted curve in the direction sought with a large enough effect in the signal ratio in the repeat runs, not every such curve was filed as active; inconclusive means weak or mixed curves, or effect the other way; inactive means no such curve, though single readings can be large or run the other way; the % refers to the signal ratio); settings: HEK293 ER-alpha-UAS-bla, beta-lactamase ratio, antagonist mode; series mostly up to 69.4 µM
How it was run: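 ER-alpha-UAS-bla GripTite HEK293 line; 2% charcoal-stripped FBS overnight; plated, 4 hr 37C/5% CO2; cpd in DMSO + 17beta-estradiol, 18 hr 37C; LiveBLAzer B/G FRET substrate 2 hr RT; fluorescence intensity.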

[11] = qHTS assay to identify small molecule antagonists of the estrogen receptor alpha (ER-alpha) signaling pathway - cell viability counter screen (AID 743074; calls by dose curve;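 further: HEK293 cells carrying ER-alpha-UAS-bla reporter stimulated with 17beta-estradiol; nearly all actives have a fitted effect of over 45% in size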); settings: ERalpha-bla HEK293 viability, CellTiter-Glo luminescence, 18 h; series mostly up to 69.4 µM
[12] = target: Estrogen receptor (Homo sapiens) (UniProt P03372); assay: qHTS assay to identify small molecule agonists of the estrogen receptor alpha (ER-alpha) signaling pathway (AID 743075; calls by dose curve;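 further: HEK293 GripTite cells with ER-alpha and UAS-driven beta-lactamase reporter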; further: potency means the concentration at half of the fitted maximal effect); settings: HEK293 ER-alpha-UAS-bla, beta-lactamase FRET ratio, 18 h; series mostly up to 70.1 µM
[13] = target: Estrogen receptor (Homo sapiens) (UniProt P03372); assay: qHTS assay to identify small molecule agonists of the estrogen receptor alpha (ER-alpha) signaling pathway using the BG1 cell line (AID 743079); settings: BG1Luc4E2 cells, ERE-luciferase agonist, 22 h; activation: at 70.3 µM (top of the series); further: nearly all actives have a fitted effect of over 20% in size; further: potency means the concentration at half of the fitted maximal effect
Aromatase (Homo sapiens) = Aromatase (Homo sapiens) (UniProt P11511); assay: qHTS assay to identify aromatase inhibitors (AID 743083); settings: MCF-7 aro ERE, testosterone-driven ERE luciferase, 24 h; series mostly up to 70.3 µM; further: nearly all actives have a fitted effect of over 55% in size
[14] = qHTS assay to identify small molecule antagonists of the estrogen receptor alpha (ER-alpha) signaling pathway using the BG1 cell line (AID 743080; calls by dose curve;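 further: BG1 cells stimulated with 17beta-estradiol alongside compound; nearly all actives have a fitted effect of over 25% in size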); settings: BG1Luc4E2 ERE-luciferase antagonist mode, luminescence; series mostly up to 70.3 µM
How it was run: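 After 5 days in phenol-red-free 10% charcoal-stripped FBS medium, BG1-Luc-4E2 cells were seeded, left 24 h at 37 C, co-treated with compounds and 17beta-estradiol for 21.5 h, then assayed for viability and luciferase.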

[15] = qHTS assay to identify small molecule antagonists of the estrogen receptor alpha (ER-alpha) signaling pathway using the BG1 cell line - cell viability counter screen (AID 743081); settings: BG1Luc4E2 viability, CellTiter-Fluor, 22 h; series mostly up to 70.3 µM;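 further: compound given together with 17beta-estradiol as the ER stimulus; nearly all actives have a fitted effect of over 45% in size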

Chain of Estrogen receptor (Homo sapiens) (P03372 whole entry, looked up): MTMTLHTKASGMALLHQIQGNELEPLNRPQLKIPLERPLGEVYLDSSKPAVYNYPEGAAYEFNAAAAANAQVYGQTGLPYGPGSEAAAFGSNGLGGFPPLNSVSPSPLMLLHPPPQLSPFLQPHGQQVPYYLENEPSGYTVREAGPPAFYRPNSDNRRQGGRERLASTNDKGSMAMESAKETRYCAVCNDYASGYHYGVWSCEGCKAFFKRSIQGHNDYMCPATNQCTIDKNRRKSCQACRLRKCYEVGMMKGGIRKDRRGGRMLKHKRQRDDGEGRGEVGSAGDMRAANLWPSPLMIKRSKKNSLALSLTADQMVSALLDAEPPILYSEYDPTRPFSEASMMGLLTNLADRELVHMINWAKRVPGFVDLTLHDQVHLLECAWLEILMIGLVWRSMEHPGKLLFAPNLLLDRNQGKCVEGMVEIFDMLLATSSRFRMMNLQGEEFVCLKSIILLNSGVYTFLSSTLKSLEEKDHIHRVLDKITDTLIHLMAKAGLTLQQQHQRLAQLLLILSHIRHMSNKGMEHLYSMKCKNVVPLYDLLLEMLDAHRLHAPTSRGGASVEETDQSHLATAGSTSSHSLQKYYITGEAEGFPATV
Chain of Aromatase (Homo sapiens) (P11511 whole entry, looked up): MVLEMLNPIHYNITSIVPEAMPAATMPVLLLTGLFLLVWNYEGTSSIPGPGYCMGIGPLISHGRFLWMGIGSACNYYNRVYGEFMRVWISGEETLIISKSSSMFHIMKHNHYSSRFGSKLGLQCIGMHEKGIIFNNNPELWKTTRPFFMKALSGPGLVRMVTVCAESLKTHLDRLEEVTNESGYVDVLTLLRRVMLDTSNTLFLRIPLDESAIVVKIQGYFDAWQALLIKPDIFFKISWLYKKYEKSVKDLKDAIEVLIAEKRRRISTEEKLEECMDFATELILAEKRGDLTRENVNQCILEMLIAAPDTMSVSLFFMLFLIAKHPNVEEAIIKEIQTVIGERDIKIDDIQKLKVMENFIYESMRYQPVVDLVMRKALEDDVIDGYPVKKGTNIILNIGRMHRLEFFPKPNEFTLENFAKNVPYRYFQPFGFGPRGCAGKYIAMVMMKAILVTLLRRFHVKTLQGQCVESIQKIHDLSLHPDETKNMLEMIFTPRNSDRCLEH

SMILES	Potency [1]	Potency [2]	Potency [3]	Potency [4]	Potency [5]	Potency [6]	Potency [7]	Potency [8]	Potency [9]	Potency [10]	Potency [11]	Potency [12]	Potency [13]	Potency (Aromatase (Homo sapiens))	Potency [14]	Potency [15]
CC1=C(/C=C/C(C)=C/C=C/C(C)=C/C=C/C=C(C)/C=C/C=C(C)/C=C/C2=C(C)C(=O)CCC2(C)C)C(C)(C)CCC1=O	inactive	inactive	inactive	inactive	inactive	inactive	inactive	inactive	inactive	inactive	inactive	26.8 µM [inconclusive] (active)	5.31 µM (active)	inactive	–	–
CNC[C@@H]1CC[C@@H](N)[C@@H](O[C@H]2[C@H](O)[C@@H](O[C@H]3OC[C@](C)(O)[C@H](NC)[C@H]3O)[C@H](N)C[C@@H]2N)O1	inactive	inactive	inactive	inactive	inactive	inactive	inactive	inactive	inactive	inactive	–	inactive	inactive	inactive	inactive	–
O=C1N=C2SCCN2C(=O)C1Cc1ccc(Cl)cc1 (stereo unspecified)	inactive	inactive	inactive	inactive	inactive	inactive	inactive	inactive	inactive	–	inactive	–	–	–	–	inactive
CC(=O)[C@@]1(O)CC[C@H]2[C@@H]3C=C(Cl)C4=CC(=O)[C@@H]5C[C@@H]5[C@]4(C)[C@H]3CC[C@@]21C	inactive	inactive	inactive	inactive	inactive	inactive	inactive	inactive	inactive	–	inactive	inactive	inactive	inactive	inactive	inactive
COc1cc(S(C)=O)ccc1-c1nc2ncccc2[nH]1 (stereo unspecified)	inactive	inactive	inactive	inactive	inactive	inactive	inactive	inactive	inactive	inactive	–	inactive	inactive	inactive	inactive	inactive
O=C(NNCNNC(=O)c1ccncc1)c1ccncc1	inactive	inactive	inactive	inactive	inactive	inactive	inactive	inactive	inactive	–	inactive	–	–	inactive	–	inactive
CCN(CC)CCC(=O)N1c2ccccc2Sc2ccc(Cl)cc21	inactive	8.41 µM (active)	10.6 µM (active)	11.9 µM (active)	inactive	–	23.7 µM (active)	26.6 µM (active)	–	inactive	inactive	inactive	–	inactive	inactive	–
CN1c2cc(O)c(N=NC(N)=O)cc2CC1S(=O)(=O)O (stereo unspecified)	inactive	inactive	inactive	inactive	inactive	inactive	–	inactive	inactive	–	inactive	–	–	inactive	–	inactive
CCNC(=O)[C@@H]1CCCN1C(=O)[C@H](CCCN=C(N)N)NC(=O)[C@H](CC(C)C)NC(=O)[C@@H](CC(C)C)NC(=O)[C@H](Cc1ccc(O)cc1)NC(=O)[C@H](CO)NC(=O)[C@H](Cc1c[nH]c2ccccc12)NC(=O)[C@H](Cc1cnc[nH]1)NC(=O)[C@@H]1CCC(=O)N1	inactive	inactive	inactive	inactive	inactive	inactive	–	–	–	–	inactive	–	–	inactive	inactive	–
CCN(CC)CCC(=O)N1c2ccccc2Sc2ccc(C(F)(F)F)cc21	inactive	5.96 µM (active)	10.6 µM (active)	8.41 µM (active)	inactive	–	13.3 µM (active)	26.6 µM (active)	–	inactive	inactive	inactive	–	inactive	inactive	inactive
